From PubChem BioAssay AID720706 (Broad Institute, 2013)
Screen size: about 350,000 compounds; about 5,500 (1.6%) were called active.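 The calls were made as follows: active = significant combined selectivity score with lowered wild-type GFP, culture density cut under 30%, mutant RFP and density less affected; inactive = any of these conditions unmet.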 This excerpt belongs to a sample that is enriched for actives.

Experiment: GFP drop in mixed WT/humanized-ribosome E. coli culture – GFP/RFP fluorescence, OD600, single point, bacterial rRNA inhibitor project, primary screen (AID 720706)
Conditions: E. coli WT GFP vs humanized-ribosome RFP mutants, 24 h; GFP signal change (wild-type ribosome): stronger effect = lower value, DMSO median 0, no signal -100; OD600 change: measured here: OD600 growth, DMSO median 0, no signal -100; RFP signal change: measured here: RFP humanized mutant strains, DMSO median 0, no signal -100, concentration not given here

SMILES | GFP signal change (wild-type ribosome) | OD600 change | RFP signal change
COc1ccc(S(=O)(=O)Nc2ccc3c(c2)CC(=O)N([C@H](C)CO)C[C@H](C)[C@H](CN(C)Cc2ccc(C(F)(F)F)cc2)O3)cc1 | -1.22% (inactive) | -12.1% | 0.965%
Cc1ccc2nc(-c3ccc(NC(=O)CN(C)S(=O)(=O)c4ccccc4)cc3)sc2c1 | 6.45% (inactive) | 6.57% | -1.11%
COc1ccccc1OCCCC(=O)Nc1ccc2c(c1)OCCO2 | -2.92% (inactive) | -5.58% | -2.87%
CCOc1cc(/C=C2\SC(N3CCCCC3)=NC2=O)ccc1O | -19.3% (inactive) | -20.3% | 8.23%
O=C(NCc1ccc2c(c1)OCO2)c1sccc1Br | -28% (active) | -4.74% | 4.92%
C[C@@H]1CN([C@H](C)CO)C(=O)c2cc(NC(=O)C3CCCCC3)ccc2O[C@@H](C)CCCCO[C@H]1CN(C)S(C)(=O)=O | -1.08% (inactive) | 0.309% | -2.76%
O=C(O)c1ccccc1-c1ccccc1C(=O)NCCc1ccccc1 | 7.6% (inactive) | 2.74% | 2.49%
CCNC(=O)[C@@H]1[C@@H](CO)[C@@H]2Cn3c(ccc(-c4ccncc4)c3=O)[C@@H]2N1Cc1cc(F)ccc1F | 2.37% (inactive) | 8.82% | 1.07%
CN(C)C(=O)c1coc2nc3ccccc3nc12 | 12.4% (inactive) | 6.11% | -0.0205%
COc1cccc(-c2ccc3c(c2)[C@@H]2[C@@H](CCN2C(=O)CN2CCOCC2)[C@H](CO)N3)c1 | -1.73% (inactive) | 12.1% | -1.6%
Cc1ccccc1S(=O)(=O)N1CC(=O)N2[C@H](CO)[C@H](c3ccc(C#CCN(C)C)cc3)[C@H]2C1 | 4.6% (inactive) | 9.79% | 0.298%
OCCN(Cc1ccccc1)Cc1ccc(Cl)cc1 | -23% (active) | -9.66% | 0.44%
CCCNC(=O)N1CC2(C1)CN(Cc1cccc(F)c1)[C@@H](CO)c1[nH]c3cc(OC)ccc3c12 | 0.104% (inactive) | 3.77% | 0.338%
COc1ccc(Cl)cc1NC(=O)NC(C)C(C)(C)C (stereo not given) | -0.51% (inactive) | 1.25% | 0.006%
CCOC(=O)C(=Cc1ccccc1OC)C(=O)OCC | -1.94% (inactive) | -6.41% | -3.6%
CC1CN(S(=O)(=O)c2ccc(C(=O)Nc3sccc3C(N)=O)cc2)CC(C)O1 (stereo not given) | -9.92% (inactive) | 0.73% | -4.68%
CO[C@H]1CN(C)C(=O)c2cc(NC(=O)C3CCCC3)ccc2OC[C@@H](C)N(C(=O)CC2CC2)C[C@@H]1C | -2.32% (inactive) | -1.4% | -2.08%
CN(c1ccc(O)cc1)c1nc(-c2cccnc2)cs1 | -12.4% (inactive) | -11.5% | -4.17%
Fc1cccc2ncnc(OCc3ccccc3)c12 | -30.9% (active) | -18% | -2.44%
Cc1ccccc1-c1ccc([C@H]2[C@@H](CO)N3C(=O)CN(C(=O)c4cccnc4)C[C@@H]23)cc1 | 3.51% (inactive) | 8.18% | -0.0435%

SMILES | GFP signal change (wild-type ribosome) | OD600 change | RFP signal change
O=C(c1ccccn1)N1CC(=O)N2[C@H](CO)[C@H](c3ccc(C#CCc4ccccc4)cc3)[C@H]2C1 | 1.93% (inactive) | -4.41% | -3.49%
O=C(C1CC1)N1CCCCN2[C@H](CO)[C@H](c3ccc(-c4cccc(F)c4)cc3)[C@H]2C1 | -6.45% (inactive) | -8.76% | 3.12%
COc1ccccc1Oc1nc(-c2cccnc2)nc2ccccc12 | -34.3% (active) | -23.4% | -3.61%
COc1ccc(-c2cc(C(=O)N3CCN(Cc4ccc5c(c4)OCO5)CC3)on2)cc1OC | -30.2% (active) | -22.1% | 4.69%
C[C@H]1CCCCO[C@H](CN(C)Cc2ccccc2)[C@@H](C)CN([C@@H](C)CO)C(=O)c2cc(NS(C)(=O)=O)ccc2O1 | 2.67% (inactive) | 3.64% | -3.91%
CC(C)NC(=O)Nc1ccc2c(c1)CC(=O)N(C)C[C@@H](C)[C@@H](CN(C)C(=O)OC(C)(C)C)O2 | 2.38% (inactive) | 4.01% | 0.746%
CCCNC(=O)N1C[C@H]2[C@@H](c3ccccc31)[C@H](CO)N2C(=O)NC(C)C | 2.8% (inactive) | 10.8% | 1.99%
CCN(/N=C/c1ccc(N(C)C)cc1)c1nc2ccccc2[nH]1 | -22.8% (active) | -10.9% | -2.86%
Cc1cccc(-c2ccc([C@@H]3[C@@H](CO)N4CCCCN(S(=O)(=O)c5cccs5)C[C@H]34)cc2)c1 | -37.8% (active) | -24.1% | -1.67%
COCC(=O)N[C@H]1C=C[C@H](CC(=O)N2CCCCC2)O[C@H]1CO | 0.044% (inactive) | 2.08% | 0.319%
O=C(CNC(=O)Cc1ccccc1)N=Nc1c(O)[nH]c2ccc(Br)cc12 | -1.63% (inactive) | 10% | 0.336%
Cn1c(=O)n(C)c2cc(NS(=O)(=O)c3ccc(F)cc3)ccc21 | 0.225% (inactive) | 0.76% | -4.92%
Cc1ccc(S(=O)(=O)N(C)C[C@@H]2OCCCC[C@@H](C)Oc3ccc(NC(=O)C4CCCCC4)cc3C(=O)N([C@H](C)CO)C[C@H]2C)cc1 | -2.75% (inactive) | -2.24% | 1.84%
COc1cccc(OC)c1C(=O)NC(=S)NCc1ccco1 | 10.3% (inactive) | 5.07% | -0.715%
CC(C)NC(=O)/C(C#N)=C\c1ccc(N(C)C)c(Br)c1 | -19.9% (active) | -12.4% | 3.85%
Cn1cc(C2OC(=O)c3ccccc32)c2ccccc21 (stereo not given) | -10.5% (active) | -18.9% | -4.84%
C[C@@H]1CN([C@H](C)CO)C(=O)Cc2cc(NS(=O)(=O)c3cn(C)cn3)ccc2O[C@@H]1CN(C)C(=O)Nc1ccccc1 | 6.08% (inactive) | 7.32% | -1.29%
NC(=O)c1ccc(NC(=O)COC(=O)c2c3c(nc4ccccc24)/C(=C\c2ccc4c(c2)OCO4)CCC3)cc1 | 55.8% (inactive) | -19.8% | 1.2%
CCCN1C[C@H](C)[C@H](OC)CN(C)C(=O)c2cc(NC(=O)NC3CCCC3)ccc2OC[C@H]1C | -0.637% (inactive) | 8.41% | 2.12%
C[C@H](CO)N1C[C@H](C)[C@H](CN(C)C(=O)Nc2ccc(C(F)(F)F)cc2)Oc2ccc(NS(=O)(=O)c3ccccc3)cc2CC1=O | 2.52% (inactive) | -0.79% | 1.4%
